# Assay results taken from PubChem BioAssay (NCI).
# Values joined by “and” are separate entries in the source; they are usually repeats but may differ in a detail not shown here. Identical values can stand only once. The panel holds about 83,000 compounds, 20% with a hit somewhere; the sample as a whole holds those more often.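 48-hour exposure, single concentration, 96-well plates; percent growth endpoint where 0 means no net growth. Active: below 10.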 Unmarked numbers belong to inactive results. Active and inactive are the calls of the source.
# Test system: HL-60(TB) leukemia
# Assay: NCI-60 one-dose screen, 48 h (100 = growth as untreated, 0 = no growth, -100 = all killed)
# Settings: 10 µM unless noted
row,SMILES,growth
1,O=[P@@]1(c2ccccc2)O[C@H](COCc2ccccc2)[C@@H](OCc2ccccc2)[C@H](OCc2ccccc2)[C@H]1NCc1ccccc1,-25.1% (active)
2,CCOC(=O)C1=C(N)Oc2c(sc3c(CC)cccc23)C1c1ccc(F)cc1 (stereo not given),23.7%
3,COc1ccc(-c2coc3c(CO)c(O)ccc3c2=O)cc1,-24.9% (active)
4,Cc1ccc(-c2csc(NC(=O)CN3CCN(c4cc5c(cc4F)c(=O)c(C(=O)O)cn5C4CC4)CC3)n2)cc1,-56.3% (active)
5,S=C(Nc1ccc(-c2nc(N3CCOCC3)c3cccn3n2)cc1)Nc1cccnc1,59.9%
6,COc1cc(CNC(=O)/C=C/C=C/c2ccc3c(c2)OCO3)ccc1OCc1cn(-c2ccc(Cl)c(Cl)c2)nn1,85.4%
7,O=C1c2ccccc2-c2c1c1c(=O)[nH]c3ccccc3c1n2Cc1ccccc1,73.9%
8,Cc1ccc(/C=C2\SC(=S)N(CC(=O)NCCCN3CCOCC3)C2=O)cc1,99.4%
9,NS(=O)(=O)N(c1cc(C(F)(F)F)cc(C(F)(F)F)c1)C1CCN(Cc2ccc(C(F)(F)F)cc2)CC1,37.3%
10,CCCCCCCCCCCCCCCCCCOc1cccc(CCOP(=O)(O)OCC[N+](C)(C)C)c1,73.4%
11,Cc1ncsc1CCO,99.9% and 89.9%
12,COc1ccc(/C=C/C(=O)c2cc(O)ccc2O)cc1,3.32% (active)
13,Clc1cc2c(c(CSc3nc4ccccc4n4cccc34)c1)OCOC2,84.9%
14,CCO/C=N/C1=C(C#N)C(c2ccc(OC)cc2)c2sc3c(F)cccc3c2O1 (stereo not given),-9.87% (active)
15,CC(C)Sc1ncnc2nc[nH]c12,95%
16,O=C(Nc1ccc(N2CCNCC2)cc1)c1[nH]ncc1Nc1cc(C2CC2)ncn1,67.9%
17,C#Cc1cccc(NC(=O)c2ccc(NC(=O)CCl)cc2)c1,11.7% [8.25 µM]
18,NC1=NC(=O)C(c2ccccc2)(c2ccccc2)S1,97.9%
19,CC(=O)N1N=C(c2ccc(C(F)(F)F)cc2)CC1c1ccc2c(c1)OCO2 (stereo not given),95.6%
20,Cc1cn(-c2cc(C(=O)Nc3cccc(C#Cc4cccc5[nH]nc(N)c45)c3)cc(C(F)(F)F)c2)cn1,25.1%

row,SMILES,growth
1,Cc1c2c(cc3c1[nH]c1ccccc13)C=NCC2,93.3%
2,CN1CCN(Cc2ccc(NC(=O)c3cncc(C#Cc4cnccc4C(F)(F)F)c3)cc2C(F)(F)F)CC1,38.4%
3,Ic1ccc2[nH]cc(SSc3c[nH]c4ccc(I)cc34)c2c1,-21.7% (active)
4,CCN(CC)CCCC(C)Nc1c2ccc(Cl)cc2nc2ccc(O)cc12 (stereo not given),45.7%
5,CC(=O)OC(OC(C)=O)C1CCCO1 (stereo not given),147%
6,C=C(C)[C@@H]1CCC=C2CC[C@]3(C)[C@H](CC[C@@H]4[C@@]5(C)CCCNC(C)(C)[C@@H]5CC[C@]43C)[C@H]21,27.7%
7,O=C1CCCN1C(O)CCN(Cc1ccccc1)Cc1ccc(Cl)cc1 (stereo not given),96.4%
8,CCN(CC)CCCNc1ccnc2cc3ccccc3cc12,83.7%
9,Cc1ccc2c(c1)/C(=N\N=C/c1cn(C(C)C)c3ccccc13)C(=O)N2,-33.3% (active)
10,O=C(Nc1ccc(-n2ccc3c(NC(=O)c4ccccc4)nccc32)cc1)c1ccc(N2CCOCC2)c(C(F)(F)F)c1,24.8%
11,O=CN1N=C(c2ccc(Cl)cc2)CC1c1cccc(Nc2ccnc3cc(Cl)ccc23)c1 (stereo not given),-24.6% (active)
12,CCOc1ccc(Nc2nc3c(s2)C(=O)c2ccccc2C3=O)cc1,25.1%
13,CCCC(=O)Oc1ccc(/C(=C(\C)c2ccc(Cl)cc2)c2ccc(OCCN(CC)CC)cc2)cc1,-49.1% (active)
14,NC(CSC(c1ccccc1)(c1ccccc1)c1ccccc1)C(=O)NCC(=O)O (stereo not given),55%
15,COc1cc2nc(Cl)nc(Nc3cccc(C(=O)/C=C/c4ccc(Br)cc4)c3)c2cc1OC,77.8%
16,Cc1c(C(=O)NCCCc2ccccc2)sc2ncc(-c3ccc(Br)cc3)n12,90.1%
17,O=C1Nc2cc(-c3ccncc3)ccc2/C1=C/c1ccc[nH]1,99.9%
18,CCOC(=S)SCc1ccc(Cl)cc1,65.8%
19,OCC1CCC(O)C(CO)N1 (stereo not given),98.2%
20,O=C(CNS(=O)(=O)Cc1ccccc1)NNc1ccccc1,18%
